Reference: PubChem BioAssay (NCI)
“And” between values parts separate entries of the source, which are not always exact repeats. Identical values can stand only once. Compounds without any hit were thinned out: in the full panel of roughly 83,000, 20% have a hit.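 Values shown are percent growth following 48 h exposure of cells in 96-well plates to a single concentration of compound; below 10 was considered active.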 A number with no mark means an inactive call. The source made the active and inactive calls.

The compounds below were run on HL-60(TB) leukemia (assay: NCI-60 one-dose screen, 48 h (100 = growth as untreated, 0 = no growth, -100 = all killed)). Conditions: 10 µM unless noted.

| Compound | growth |
| --- | --- |
| CC1OC2CC(=O)OC2C2=C1C(=O)c1c(O)cccc1C2=O (stereo unspecified) | -47.8% (active) |
| Cc1ccc(/C=C2\Oc3cc(OCC(=O)c4ccc(Cl)cc4)ccc3C2=O)cc1 | 50.7% |
| Cc1ccc(NS(=O)(=O)c2ccc(C)cc2)cc1 | 87.5% and 114% |
| C=C1C(=O)O[C@H]2[C@H]1CC/C(COC(=O)CCSCCC(=O)OC/C1=C/CC[C@@]3(C)O[C@H]3[C@H]3OC(=O)C(=C)[C@@H]3CC1)=C\CC[C@@]1(C)O[C@@H]21 | -58.2% (active) |
| Nc1c(C(=O)Nc2ccccc2)sc2nc3c(cc12)CCCCC3 | 10.4% |
| CCC1=C[C@@H]2CN(C1)Cc1c([nH]c3ccccc13)[C@@](C(=O)OC)(c1cc3c(cc1OC)N(C=O)[C@H]1[C@@](O)(C(=O)OC)[C@H](OC(C)=O)[C@]4(CC)[C@@H]5C[C@@H]5CN5CC[C@]31[C@@H]54)C2 | -19.4% (active) |
| N#CC1=C(N)Oc2c(sc3c(Br)cccc23)C1c1ccc(F)cc1 (stereo unspecified) | -25.6% (active) |
| C[n+]1c(/C=C/c2c[nH]c3ccccc23)ccc2ccccc21 | 73.9% |
| CC(=O)O[C@H]1CC[C@]2(C)C3=C(C(=O)C[C@H]2C1(C)C)[C@]1(C)CC[C@H]([C@H](C)CCC(=O)O)[C@@]1(C)CC3=O | 108% |
| COc1ccc(C(=O)C2C(c3ccc(OC)cc3)CN(C)C23C(=O)Nc2ccccc23)cc1 (stereo unspecified) | 99.1% |
| COc1cc(-n2cc(-c3cc(O)c(C/C=C(\C)CCC=C(C)C)c(O)c3)nn2)cc2c1O[C@]1(C)CC[C@@H](O)C(C)(C)[C@H]1C2 | -13.9% (active) |
